Reference: article PMC11574364

What was measured:
Assay in all cases: protein domain microarray probed with biotinylated miRNA; Domain array: 20 mM Tris-HCl pH 7.4, 200 mM KCl, 0.2 mM EDTA, 0.05% NP40, 2 ug/ul heparin, overnight 4 C. ORF array: PBS pH 7.0 with RNase inhibitor, 100 ng RNA; high values mean tight binding
Details in all cases: ssRNA
TIAL1 = target: T1, TIAL1 (Homo sapiens, UniProt Q01085)
T1 sequence: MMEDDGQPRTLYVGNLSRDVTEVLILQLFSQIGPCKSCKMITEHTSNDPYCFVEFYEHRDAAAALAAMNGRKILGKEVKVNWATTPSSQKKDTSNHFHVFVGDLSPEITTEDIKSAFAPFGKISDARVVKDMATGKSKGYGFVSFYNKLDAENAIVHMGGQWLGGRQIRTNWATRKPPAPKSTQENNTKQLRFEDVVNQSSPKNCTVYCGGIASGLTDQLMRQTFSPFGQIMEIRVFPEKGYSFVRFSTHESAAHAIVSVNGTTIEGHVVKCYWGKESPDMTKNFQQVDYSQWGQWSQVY

RNPS1 = target: T2, RNPS1 (Homo sapiens, UniProt Q15287)
T2 sequence: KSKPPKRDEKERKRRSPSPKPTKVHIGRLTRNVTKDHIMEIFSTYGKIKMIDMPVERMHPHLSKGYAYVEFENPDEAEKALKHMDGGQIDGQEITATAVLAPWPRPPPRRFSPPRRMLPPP

RBMY1A1 / RBMY1B = RBMY1A1 / RBMY1B (Homo sapiens, UniProt P0DJD3)
SHARP(1) = target: T3, SHARP(1) (Homo sapiens, UniProt Q96T58)
T3 sequence: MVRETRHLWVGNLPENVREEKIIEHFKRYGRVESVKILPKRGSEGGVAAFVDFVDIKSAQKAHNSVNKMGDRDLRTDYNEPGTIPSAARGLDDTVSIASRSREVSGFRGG

RBMX2 = target: T4, RBMX2 (Homo sapiens, UniProt Q9Y388)
T4 sequence: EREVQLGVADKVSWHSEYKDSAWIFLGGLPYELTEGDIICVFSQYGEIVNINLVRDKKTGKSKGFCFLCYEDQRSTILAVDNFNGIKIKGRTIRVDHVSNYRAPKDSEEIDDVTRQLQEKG

RDM1 = target: T5, RDM1 (Homo sapiens, UniProt Q8NG50)
T5 sequence: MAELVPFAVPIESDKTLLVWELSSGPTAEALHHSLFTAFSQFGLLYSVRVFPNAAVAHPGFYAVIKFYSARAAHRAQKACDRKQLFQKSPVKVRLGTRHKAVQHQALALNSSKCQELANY

SHARP(2-4) = target: T6, SHARP(2-4) (Homo sapiens, UniProt Q96T58)
T6 sequence: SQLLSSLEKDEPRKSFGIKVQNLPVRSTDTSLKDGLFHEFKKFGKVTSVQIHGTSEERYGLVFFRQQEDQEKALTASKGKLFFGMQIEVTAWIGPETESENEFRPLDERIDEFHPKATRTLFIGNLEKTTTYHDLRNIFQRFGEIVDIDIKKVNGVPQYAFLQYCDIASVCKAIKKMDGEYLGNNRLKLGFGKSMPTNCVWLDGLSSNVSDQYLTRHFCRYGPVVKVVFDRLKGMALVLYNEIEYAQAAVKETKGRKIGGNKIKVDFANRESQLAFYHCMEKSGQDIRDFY

SRSF10 = SRSF10 (Homo sapiens, UniProt O75494)
hnRNP E1(1-2) = hnRNP E1(1-2) (Homo sapiens, UniProt Q15365)
DDX9(2)/DHX9 = DDX9(2)/DHX9 (Homo sapiens, UniProt Q08211)
Sequence of DDX9(2)/DHX9 (Q08211 161-271): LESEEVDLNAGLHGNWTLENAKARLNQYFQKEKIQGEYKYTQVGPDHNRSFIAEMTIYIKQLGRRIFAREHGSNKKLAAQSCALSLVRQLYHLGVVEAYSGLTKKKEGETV

Sequence of hnRNP E1(1-2) (Q15365 1-183): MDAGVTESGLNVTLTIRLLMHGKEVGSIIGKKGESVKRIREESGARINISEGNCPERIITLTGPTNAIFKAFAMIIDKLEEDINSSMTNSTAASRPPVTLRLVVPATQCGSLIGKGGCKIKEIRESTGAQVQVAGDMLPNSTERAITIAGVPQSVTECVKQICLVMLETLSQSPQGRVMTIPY
Sequence of SRSF10 (O75494 1-120): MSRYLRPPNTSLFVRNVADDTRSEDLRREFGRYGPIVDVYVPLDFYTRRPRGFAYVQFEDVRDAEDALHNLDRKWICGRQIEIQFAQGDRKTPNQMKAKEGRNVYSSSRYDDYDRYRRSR
Sequence of RBMY1A1 / RBMY1B (P0DJD3 1-110): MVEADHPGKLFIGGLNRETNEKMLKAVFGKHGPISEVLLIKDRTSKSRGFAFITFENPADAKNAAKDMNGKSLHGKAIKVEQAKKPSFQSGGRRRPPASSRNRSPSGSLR

| Sequence | binding signal (TIAL1) | binding signal (RNPS1) | binding signal (RBMY1A1 / RBMY1B) | binding signal (SHARP(1)) | binding signal (RBMX2) | binding signal (RDM1) | binding signal (SHARP(2-4)) | binding signal (SRSF10) | binding signal (hnRNP E1(1-2)) | binding signal (DDX9(2)/DHX9) |
| --- | --- | --- | --- | --- | --- | --- | --- | --- | --- | --- |
| UGAGGUAGUAGGUUGUAUAGUU | 437 ± 10.1 fluorescence intensity | 45.1 ± 1.35 fluorescence intensity | 754 ± 30.5 fluorescence intensity | 63 ± 1.09 fluorescence intensity | 34.7 ± 8.67 fluorescence intensity | 46.4 ± 1.9 fluorescence intensity | 138 ± 34.1 fluorescence intensity | 91 ± 3.12 fluorescence intensity |  |  |
| UAGCUUAUCAGACUGAUGUUGA | 684 ± 18.7 fluorescence intensity |  | 602 ± 35.9 fluorescence intensity | 32 ± 6.87 fluorescence intensity | 21.4 ± 3.97 fluorescence intensity | 21.8 ± 0.523 fluorescence intensity | 705 ± 41.5 fluorescence intensity | 33.4 ± 2.35 fluorescence intensity |  |  |
| CAGUGCAAUGAUGAAAGGGCAU | 523 ± 28 fluorescence intensity | 160 ± 25.6 fluorescence intensity | 1153 ± 5.4 fluorescence intensity | 1723 ± 15.7 fluorescence intensity | 29.6 ± 4.16 fluorescence intensity | 185 ± 14.8 fluorescence intensity | 630 ± 20.1 fluorescence intensity | 865.4 ± 6.43 fluorescence intensity | 26.8 ± 0.919 fluorescence intensity | 26 ± 1.37 fluorescence intensity |
| AGAGGUAGUAGGUUGCAUAGUU | 1020 ± 13.1 fluorescence intensity | 183 ± 12.6 fluorescence intensity | 2000 ± 49 fluorescence intensity | 423 ± 5.21 fluorescence intensity | 65.8 ± 17.9 fluorescence intensity | 230 ± 20.4 fluorescence intensity | 711 ± 17.9 fluorescence intensity | 422 ± 31.8 fluorescence intensity | 27.4 ± 2.06 fluorescence intensity | 33 ± 2.41 fluorescence intensity |
| UGAGGUAGUAGGUUGUAUGGUU | 789 ± 12.4 fluorescence intensity | 294 ± 40.2 fluorescence intensity | 1403 ± 13.2 fluorescence intensity | 702.32 ± 0.332 fluorescence intensity | 69.6 ± 0.757 fluorescence intensity | 232 ± 12 fluorescence intensity | 710 ± 31.7 fluorescence intensity | 375 ± 21.5 fluorescence intensity | 26.7 ± 0.438 fluorescence intensity | 44.6 ± 4.16 fluorescence intensity |
| UGAGGUAGUAGGUUGUGUGGUU | 740 ± 11.2 fluorescence intensity | 565 ± 18.8 fluorescence intensity | 1360 ± 32 fluorescence intensity | 1119.4 ± 0.849 fluorescence intensity | 111 ± 6.68 fluorescence intensity | 427 ± 12.9 fluorescence intensity | 1000 ± 18.8 fluorescence intensity | 467 ± 36.1 fluorescence intensity | 34.9 ± 2.48 fluorescence intensity | 53.91 ± 0.134 fluorescence intensity |
